Assay outcomes (PubChem BioAssay)
Shown are actives, neighbours in structure and some others; about 9.4% of the full set was active somewhere.
SARS PLpro yeast – qHTS of Yeast-based Assay for SARS-CoV PLP; Potency, µM (titrated, usually from 32.9 µM), usual class: activators; AID 485353, 2010; 330,000 tested, 0.19% active; S. cerevisiae expressing SARS-CoV PLpro, growth rescue; calls by dose curve; also: nearly all actives have a fitted effect of over 55% in size
Pf growth 96h – Primary qHTS for delayed death inhibitors of the malarial parasite plastid, 96 hour incubation | P. falciparum luciferase reporter growth, 96 h | Potency, µM (doses to about 28.7 µM), most hits filed as inhibitors | 320,000 tested, 6.9% active | AID 504834, 2011
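Two-generation exposure (96 h) targets delayed-death phenotype. Reporter parasites carrying integrated firefly luciferase, in red cells at 2% hematocrit and 0.05% parasitemia final, kept at 37 C, 5% CO2; luminescence loss indicates inhibition.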
AMA1 RON2 block – qHTS for Inhibitors of AMA1-RON; Towards Development of Antimalarial Drug Lead: Primary Screen; AlphaScreen AMA1-biotinylated RON2 peptide binding; Potency, µM (titrated, usually from 58.2 µM), most hits filed as inhibitors; 360,000 tested, 0.2% active; AID 720542, 2013; also: nearly all actives have a fitted effect of over 45% in size
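AMA1 (3D7) with his tag at 25 nM final met compounds first, then biotinylated RON2 peptide at 25 nM; detection used donor plus acceptor beads, 10 µg/mL apiece, read by AlphaScreen after 30 min at room temperature.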
Pf growth 48h – Primary qHTS for delayed death inhibitors of the malarial parasite plastid, 48 hour incubation; Potency, µM (titrated, usually from 28.7 µM), actives largely listed as inhibitors; P. falciparum luciferase growth in erythrocytes, 48 h; AID 504832, 2011; 310,000 tested, 5.9% active
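A one-generation exposure of luciferase-tagged malaria parasites in RPMI 1640/Albumax erythrocyte culture, 37 C and 5% CO2. Inhibition is inferred from decreased luminescence after adding detection reagent.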
Each line names hits and unclear results; the compound was inactive in the other large screens. Unless noted, calls follow the shape of the dose curve; as a rule, active = well fitted curve in the direction sought with a large enough effect; inconclusive = small, poorly fitted or top-dose-only effect, or another doubt; inactive = no such curve, though single readings can be large; an effect the other way counts as inactive or inconclusive.

CCOc1ccccc1CNc1nnnn1C	none
CCOC(=O)C1=C(O)c2ccccc2C(=O)/C1=C\c1ccc(CC)cc1	Pf growth 96h inconclusive, AMA1 RON2 block inconclusive, Pf growth 48h 3.29µM
Cc1ccc(NC(=O)Cc2nc(CSc3nnc(-c4ccc5c(c4)OCO5)o3)cs2)cc1	Pf growth 96h 3.7µM
O=C(CCCc1ccccc1)Nc1ccc(S(=O)(=O)N2CCOCC2)cc1	Pf growth 96h 10µM, Pf growth 48h inconclusive
Cc1ccc(CN(C(=O)CNC(=O)c2cccs2)C(C(=O)NCC2CCCO2)c2ccccc2)cc1 (stereo not drawn)	Pf growth 96h inconclusive, Pf growth 48h inconclusive
CCCc1cc2c(cc1NC(=O)c1ccc(Br)cc1)OCO2	none
CC(C)CCn1nnnc1CN1CCN(C(c2ccccc2)c2ccccc2)CC1	Pf growth 48h 6.6µM
CCn1c(=O)c2cc(C(=O)N(C)c3ccccc3F)sc2c2ccccc21	Pf growth 96h inconclusive, Pf growth 48h inconclusive
O=C(Cc1ccccc1F)Nc1ccc(S(=O)(=O)N2CCCCC2)cc1	Pf growth 96h inconclusive
O=C(Nc1cccc(Cl)c1N1CCCC1)c1ccc(Br)o1	none (no result: Pf growth 96h)
CCOc1ccc(CCNC(=O)COC(=O)c2ccc(OC(C)C)cc2)cc1OCC	Pf growth 96h inconclusive, Pf growth 48h 12µM
Cc1ccc(NC(=O)CN(C)C(=O)COc2c(Cl)cc(Cl)c3ccc(C)nc23)cc1	Pf growth 96h 1.65µM, Pf growth 48h 4.15µM
Cc1ccc(S(=O)(=O)Nc2cccc(-c3ccc(N4CCCCCC4)nn3)c2)cc1C	Pf growth 96h 13µM
C=CCN1C2CCCC1CC(NC(=S)Nc1ccc(Cl)cc1)C2 (stereo not drawn)	Pf growth 48h inconclusive
Cn1c(-c2c(N)n(-c3ccccc3)c3nc4ccccc4nc23)nc2ccccc21	Pf growth 96h 6.6µM, Pf growth 48h 9.3µM
O=C(O)c1ccccc1C(=O)NCc1ccccc1	none (no result: Pf growth 96h)
CC12CC3CC(C)(C1)CC(C(=O)N1CCCC1)(C3)C2	Pf growth 96h 12µM, Pf growth 48h inconclusive
O=C(CCCn1c(SCC(=O)NC2CCCCC2)nc2ccccc2c1=O)NCC1CCCO1 (stereo not drawn)	Pf growth 96h 12µM, Pf growth 48h inconclusive
Cc1sc2nc(C3CC3)nc(NCCNS(=O)(=O)c3ccccc3)c2c1C	Pf growth 48h 9.3µM
CC(=O)N(c1ccc2oc(=O)sc2c1)S(=O)(=O)c1cccc2cccnc12	none
S=c1[nH]c2ccc3ccccc3c2[nH]1	Pf growth 96h inconclusive
COC(=O)C1=C(C)NC(=O)NC1c1ccccc1 (stereo not drawn)	Pf growth 96h inconclusive
Cc1ccc(C(C(=O)NC2CCCC2)N(Cc2ccc3c(c2)OCO3)C(=O)Cc2cccs2)cc1 (stereo not drawn)	Pf growth 48h 13.1µM
COc1cc2c(cc1OC)C(c1cccc(Br)c1)NC(=O)C2 (stereo not drawn)	none
CCOC(=O)NC(NCc1ccccc1)(C(F)(F)F)C(F)(F)F	Pf growth 96h inconclusive
CCN(CC)S(=O)(=O)c1ccc(/C(O)=C(\C#N)c2nc3ccccc3n2C)cc1	Pf growth 96h 0.26µM, Pf growth 48h inconclusive
COc1ccc(/C=N/NC(=O)c2ccncc2)cc1[N+](=O)[O-]	Pf growth 96h 4.1µM
Nc1c(C(=O)Nc2ccc(S(=O)(=O)N3CCCC3)cc2)sc2nc3ccc(OC(F)(F)F)cc3cc12	Pf growth 48h 10µM
COCCCNc1nc2ccccc2nc1NS(=O)(=O)c1cccc(Cl)c1	none
COC(=O)C1(C)NC(c2ccc(O)cc2)C2C(=O)N(c3ccccc3)C(=O)C21 (stereo not drawn)	none
CC[C@@H](C)C(NC(=O)OC(C)(C)C)c1cn([C@@H](Cc2cc3ccccc3[nH]2)C(=O)N2CCN(C(=O)OC(C)(C)C)CC2)nn1 (stereo partly drawn)	Pf growth 96h 3.7µM, Pf growth 48h inconclusive
Cc1n[nH]c(=O)c2c(NC(=O)CSc3ncccn3)oc(C)c12	none
Nc1c2c(nc3ccccc13)N(C1CCCCC1)CC2	Pf growth 48h 13µM
CCOC(=O)N1CCN(C(=O)c2cc(S(=O)(=O)N3CCc4ccccc43)ccc2OC)CC1	Pf growth 96h inconclusive, Pf growth 48h inconclusive
C=CC[n+]1c(-c2ccc(OC)c(OC)c2)csc1NNC(=O)Nc1ccccc1	Pf growth 96h 9.28µM, Pf growth 48h 7.38µM
CCOc1ccc(OCc2ccc(C(=O)NC(C)C)o2)cc1	Pf growth 96h 11.7µM, Pf growth 48h inconclusive
O=C(Nc1ccccc1C(=O)NC1CCCCC1)c1ccco1	Pf growth 96h inconclusive
C=CCOC(=O)C1=C(C)NC(=O)NC1c1ccc(OCC)cc1 (stereo not drawn)	Pf growth 48h inconclusive
O=C(O)c1ccc(S(=O)(=O)N[C@H](Cc2ccc(C(F)(F)F)cc2)C(=O)O)cc1	SARS PLpro yeast 2.8µM (no result: AMA1 RON2 block)
O=C(NCCNc1ccnc2cc(Cl)ccc12)c1ccccc1F	Pf growth 48h 0.47µM
COc1ccc(OCCC(=O)N2CCCCC2)cc1	none (no result: Pf growth 96h)
COc1ccc(-c2c(C)c3cc(O)ccc3oc2=O)cc1	Pf growth 96h inconclusive, Pf growth 48h inconclusive
CCc1ccccc1N1C(=O)C2C3C=CC(CC3)C2C1=O (stereo not drawn)	Pf growth 96h inconclusive
O=C(Nc1cccc(Cl)c1Cl)c1ccncc1	none (no result: Pf growth 96h)
Cc1ccc(S(=O)(=O)Nc2cc3c4c(c2)C(C)C(=O)N4CCC3)cc1 (stereo not drawn)	Pf growth 96h inconclusive, Pf growth 48h 10.4µM
O=C(Nc1ccc(N2CCCC2)c(Cl)c1)c1cccnc1	Pf growth 96h inconclusive, Pf growth 48h inconclusive
Cc1oc(-c2ccccc2)nc1Cn1cccc1C1=NC(c2ccccc2)CO1 (stereo not drawn)	Pf growth 96h 5.2µM, AMA1 RON2 block inconclusive, Pf growth 48h inconclusive
Cc1ccnc(NCc2c(O)ccc3ccccc23)c1	Pf growth 96h 0.093µM
COc1cccc(N2C(=O)C3ON(c4ccccc4)C(c4cccs4)C3C2=O)c1 (stereo not drawn)	none (no result: Pf growth 48h)
CCOC(=O)c1c(C)n(Cc2ccccc2)c2ccc(OCC(O)Cn3nc(C)nc3C)cc12 (stereo not drawn)	Pf growth 48h inconclusive
COc1ccc(NC(=O)N(CCN2CCCC2)Cc2cc3cc(OC)c(OC)cc3[nH]c2=O)cc1	Pf growth 96h inconclusive, Pf growth 48h 9.3µM
C=CCN(CC=C)C(=S)NC(=O)Cc1cccc2ccccc12	Pf growth 96h 4.15µM, Pf growth 48h inconclusive
c1csc(COc2ccccc2CNC2CCCCC2)c1	Pf growth 48h inconclusive
